Laboratory results: PubChem BioAssay (Tox21)
Records with an inconclusive call do not appear. Activity calls are given as the source filed them. Unless noted, calls follow the shape of the dose curve; as a rule, active = well fitted curve in the direction sought with a large enough effect in the repeat runs; inconclusive = weak or mixed curves; inactive = no such curve, though single readings can be large; an effect the other way counts as inactive or inconclusive.

Experiments:
[1] = qHTS assay to identify small molecule agonists of the peroxisome proliferator-activated receptor delta (PPARd) signaling pathway - cell viability counter screen (AID 743211); also: nearly all actives have a fitted effect of over 55% in size
Outline: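 qHTS cell viability: PPARd-bla HEK293H; 17 h cpd, 37C; CellTiter-Glo, luminescence at 30 min RT.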

[2] = molecular target: Peroxisome proliferator-activated receptor delta (Homo sapiens) (UniProt Q03181); assay: qHTS assay to identify small molecule agonists of the peroxisome proliferator-activated receptor delta (PPARd) signaling pathway (AID 743212; calls by dose curve)
Sequence of Peroxisome proliferator-activated receptor delta (Homo sapiens) (Q03181 whole entry, looked up): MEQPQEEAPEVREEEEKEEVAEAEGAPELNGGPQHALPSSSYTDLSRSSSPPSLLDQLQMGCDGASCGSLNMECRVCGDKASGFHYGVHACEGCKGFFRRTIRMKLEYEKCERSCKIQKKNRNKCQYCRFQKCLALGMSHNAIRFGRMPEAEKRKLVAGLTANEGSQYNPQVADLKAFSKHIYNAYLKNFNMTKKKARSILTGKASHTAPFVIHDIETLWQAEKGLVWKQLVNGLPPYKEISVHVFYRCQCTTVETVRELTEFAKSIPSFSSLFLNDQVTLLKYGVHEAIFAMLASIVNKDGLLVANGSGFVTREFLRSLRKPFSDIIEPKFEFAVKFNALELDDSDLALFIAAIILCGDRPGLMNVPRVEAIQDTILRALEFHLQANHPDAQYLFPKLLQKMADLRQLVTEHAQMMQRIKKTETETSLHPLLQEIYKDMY
Outline: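 A PPARd-bla HEK293H line with beta-lactamase under an Upstream Activator Sequence is treated with compounds at 37 C. Substrate loading for 2 h at room temperature precedes the fluorescence measurement.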

[3] = qHTS assay to identify small molecule antagonists of the peroxisome proliferator-activated receptor delta (PPARd) signaling pathway - cell viability counter screen (AID 743213); also: nearly all actives have a fitted effect of over 50% in size
Outline: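 PPARd-bla HEK293H cells (3000/well) got compound plus 300 nM L165041 agonist for 17 h at 37 C. Viability in the same wells came from CellTiter-Glo luminescence after 30 min at room temperature.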

[4] = qHTS assay to identify small molecule antagonists of the farnesoid-X-receptor (FXR) signaling pathway - cell viability counter screen (AID 743221; active = well fitted cell-killing curve with a large enough effect in the repeat runs, not every such curve was filed as active; also: nearly all actives have a fitted effect of over 50% in size)
Outline: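 After a 5 h settling period, FXR-bla HEK 293T cells receive compound and chenodeoxycholic acid (50 uM final) and incubate 16 h at 37 C; CellTiter-Glo luminescence, read after 30 min at room temperature, reports cell viability.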

[5] = molecular target: Vitamin D3 receptor (Homo sapiens) (UniProt P11473); assay: qHTS assay to identify small molecule agonists of the vitamin D receptor (VDR) signaling pathway (AID 743222; calls by dose curve)
Sequence of Vitamin D3 receptor (Homo sapiens) (P11473 whole entry, looked up): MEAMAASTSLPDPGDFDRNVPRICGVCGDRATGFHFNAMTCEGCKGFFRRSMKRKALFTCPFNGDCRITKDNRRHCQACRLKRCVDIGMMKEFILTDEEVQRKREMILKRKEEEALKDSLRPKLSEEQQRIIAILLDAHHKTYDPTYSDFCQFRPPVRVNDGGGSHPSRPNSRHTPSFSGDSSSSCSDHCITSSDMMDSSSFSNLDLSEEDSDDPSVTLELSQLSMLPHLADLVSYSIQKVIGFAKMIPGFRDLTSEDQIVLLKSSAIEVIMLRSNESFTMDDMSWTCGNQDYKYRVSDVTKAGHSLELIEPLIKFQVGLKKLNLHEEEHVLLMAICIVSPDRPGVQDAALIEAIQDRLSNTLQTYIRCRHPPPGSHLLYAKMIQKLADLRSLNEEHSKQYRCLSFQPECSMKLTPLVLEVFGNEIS
Outline: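 VDR-bla cells were seeded, left 4 h, treated with compounds in DMSO for 16 h, incubated 2 h at RT with B/G FRET substrate, and read for fluorescence.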

[6] = molecular target: Peroxisome proliferator-activated receptor delta (Homo sapiens) (UniProt Q03181); assay: qHTS assay to identify small molecule antagonists of the peroxisome proliferator-activated receptor delta (PPARd) signaling pathway (AID 743215; active = well fitted inhibition curve with a large enough effect in the signal ratio in the repeat runs, not every such curve was filed as active; the % refers to the signal ratio;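 also: cells stimulated with agonist L165041 at 300 nM final during compound exposure; series mostly up to about 62 µM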)
Outline: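 With L165041 present at 300 nM final, compounds were incubated 17 h at 37 C on PPARd UAS-bla HEK293H cells. A FRET-based beta-lactamase substrate was then applied for 2 h at room temperature and fluorescence intensity recorded.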

[7] = molecular target: Bile acid receptor (Homo sapiens) (UniProt Q96RI1); assay: qHTS assay to identify small molecule antagonists of the farnesoid-X-receptor (FXR) signaling pathway (AID 743217; active = well fitted inhibition curve with a large enough effect in the signal ratio in the repeat runs, not every such curve was filed as active; the % refers to the signal ratio)
Sequence of Bile acid receptor (Homo sapiens) (Q96RI1 whole entry, looked up): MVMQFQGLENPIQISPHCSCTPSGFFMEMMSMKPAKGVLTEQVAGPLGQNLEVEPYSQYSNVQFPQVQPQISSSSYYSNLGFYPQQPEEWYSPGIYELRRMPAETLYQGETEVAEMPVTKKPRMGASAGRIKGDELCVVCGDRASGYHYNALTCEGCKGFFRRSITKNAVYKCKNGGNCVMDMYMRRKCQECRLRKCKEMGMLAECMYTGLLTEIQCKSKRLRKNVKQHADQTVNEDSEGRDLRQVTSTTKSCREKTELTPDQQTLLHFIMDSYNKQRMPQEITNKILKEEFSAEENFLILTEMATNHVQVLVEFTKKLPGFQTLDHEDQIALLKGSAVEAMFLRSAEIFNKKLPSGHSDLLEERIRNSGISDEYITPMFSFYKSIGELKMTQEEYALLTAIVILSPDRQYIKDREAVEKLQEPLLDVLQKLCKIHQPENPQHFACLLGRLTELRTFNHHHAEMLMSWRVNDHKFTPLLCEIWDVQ
Outline: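 In this cell-based antagonist screen, inhibition of CDCA-driven (50 uM final) UAS-beta-lactamase expression in HEK 293T cells was measured by FRET fluorescence following 16 h compound exposure at 37 °C.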

[8] = qHTS assay to identify small molecule agonists of the farnesoid-X-receptor (FXR) signaling pathway - cell viability counter screen (AID 743218); also: nearly all actives have a fitted effect of over 45% in size
Outline: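 After 16 h at 37 C with test compounds, FXR-bla HEK 293T cells were given LiveBLAzer B/G substrate for 2 h at RT and then CellTiter-Glo; luminescence was taken after 30 min.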

[9] = molecular target: Bile acid receptor (Homo sapiens) (UniProt Q96RI1); assay: qHTS assay to identify small molecule agonists of the farnesoid-X-receptor (FXR) signaling pathway (AID 743220; active = well fitted activation curve with a large enough effect in the signal ratio in the repeat runs, not every such curve was filed as active; the % refers to the signal ratio)
Outline: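 Beta-lactamase reporter under UAS control in GeneBLAzer FXR HEK 293T cells (5000/well) measured with LiveBLAzer FRET substrate after 2 h at room temperature. Compound exposure lasted 16 h at 37C.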

[10] = molecular target: Vitamin D3 receptor (Homo sapiens) (UniProt P11473); assay: qHTS assay to identify small molecule antagonists of the vitamin D receptor (VDR) signaling pathway (AID 743223; active = well fitted inhibition curve with a large enough effect in the signal ratio in the repeat runs, not every such curve was filed as active; the % refers to the signal ratio)
Outline: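 Reporter line VDR-bla; stimulus 1alpha,25-(OH)2 vitamin D3, 3 nM final; compound co-addition, 16 h 37C/5% CO2; LiveBLAzer B/G substrate 2 h RT; fluorescence intensity.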
% is scaled to controls: 0 for no effect and ±100 for the full control effect.

CCCC[N+](CCCC)(CCCC)CCCC
inactive: Potency [1] | outcome [2] | Potency [3] | Potency [4] | outcome [5]

CC(=O)OC(c1ccccc1)C(Cl)(Cl)Cl (stereo unspecified)
inactive: Potency [1] | outcome [2] | Potency [6] | Potency [7] | Potency [8] | outcome [9] | Potency [4]

CON(C)C(=O)Nc1ccc(Cl)cc1
inactive: Potency [1] | outcome [2] | Potency [6] | Potency [7] | Potency [8] | outcome [9] | Potency [4] | Potency [10]

O=C(N/N=C/c1ccc([N+](=O)[O-])o1)c1cc([N+](=O)[O-])cc([N+](=O)[O-])c1O
inactive: Potency [1] | outcome [2] | Potency [6] | Potency [7] | Potency [8] | outcome [9] | Potency [4] | outcome [5] | Potency [10]

O=C=NC1CCCCC1
inactive: Potency [1] | outcome [2] | Potency [6] | Potency [7] | outcome [9] | Potency [4] | Potency [10]

O=[N+]([O-])O[C@H]1CO[C@H]2[C@@H]1OC[C@H]2O[N+](=O)[O-]
inactive: Potency [1] | outcome [2] | Potency [6] | Potency [7] | Potency [8] | Potency [4] | outcome [5] | Potency [10]

CCNC(=O)NC(=O)/C(C#N)=N/OC
inactive: Potency [1] | outcome [2] | Potency [6] | Potency [7] | Potency [8] | outcome [9] | Potency [4] | outcome [5]

O=S(=O)(c1ccccc1)c1ccccc1
inactive: Potency [1] | outcome [2] | Potency [6] | Potency [7] | Potency [8] | Potency [4]

Cc1ccc2c(C)cccc2c1
inactive: Potency [1] | outcome [2] | Potency [6] | Potency [4] | outcome [5]

CNC(=O)Oc1cccc(N=CN(C)C)c1
inactive: Potency [1] | outcome [2] | Potency [6] | Potency [7] | Potency [8] | Potency [4] | outcome [5] | Potency [10]

CCSCc1ccccc1OC(=O)NC
inactive: Potency [1] | outcome [2] | Potency [6] | Potency [7] | outcome [9] | Potency [4] | outcome [5] | Potency [10]

CCCC1CCCCN1 (stereo unspecified)
inactive: Potency [1] | outcome [2] | Potency [6] | Potency [8] | Potency [4]

O=[N+]([O-])c1cc(Cl)c(Cl)cc1Cl
inactive: Potency [1] | outcome [2] | Potency [6] | Potency [8] | Potency [4] | outcome [5] | Potency [10]

CN(C)N
inactive: Potency [1] | outcome [2] | Potency [6] | Potency [8] | Potency [4] | Potency [10]

COc1ccccc1N1CCNCC1
inactive: Potency [1] | outcome [2] | Potency [6] | Potency [7] | Potency [8] | outcome [9] | Potency [4] | Potency [10]

Clc1ccc2ccccc2c1
inactive: Potency [1] | outcome [2] | Potency [6] | Potency [7] | Potency [8] | outcome [9] | Potency [4]

O=C(O)C(Cl)(Cl)Br
inactive: Potency [1] | outcome [2] | Potency [6] | Potency [7] | outcome [9] | Potency [4] | outcome [5] | Potency [10]

CCCCCBr
inactive: Potency [1] | outcome [2] | Potency [6] | Potency [8] | Potency [4] | outcome [5] | Potency [10]

C[N+]1(CCC(C(N)=O)(c2ccccc2)c2ccccc2)CCCCC1
inactive: Potency [1] | outcome [2] | Potency [6] | Potency [7] | Potency [8] | outcome [9] | Potency [4]

CCC(=O)O[C@@H]1C=C2CCC3C(CCC4(C)C3CC[C@@H]4OC(=O)CC)C2CC1 (stereo partly specified)
inactive: Potency [1] | outcome [2] | Potency [6] | Potency [8] | Potency [4] | outcome [5]

Nc1cc(Cl)cc(C(=O)O)c1Cl
inactive: Potency [1] | outcome [2] | Potency [6] | Potency [4] | outcome [5] | Potency [10]

COC(=O)C1(O)c2ccccc2-c2ccccc21
inactive: Potency [1] | outcome [2] | Potency [6] | Potency [8] | Potency [4] | outcome [5]

C=CC(=O)OCC
inactive: Potency [1] | outcome [2] | Potency [6] | Potency [7] | Potency [8] | outcome [9] | Potency [4]

CC(Oc1cccc(Cl)c1)C(=O)O (stereo unspecified)
inactive: Potency [1] | outcome [2] | Potency [6] | Potency [7] | outcome [9] | outcome [5] | Potency [10]

Nc1cccc2ccccc12
inactive: Potency [1] | outcome [2] | Potency [6] | Potency [4]

O=C(O)c1cc(I)cc(I)c1I
inactive: Potency [1] | outcome [2] | Potency [6] | Potency [7] | outcome [9] | Potency [4] | outcome [5]

CCOC(=O)c1cncn1C(C)c1ccccc1 (stereo unspecified)
inactive: Potency [1] | outcome [2] | Potency [6] | Potency [8] | Potency [4]

N#CC(C#N)=Cc1ccc(O)c(O)c1
inactive: Potency [1] | outcome [2] | Potency [6] | Potency [8] | Potency [4] | Potency [10]

C[C@H](N)[C@H](O)c1ccc(O)c(O)c1
inactive: Potency [1] | outcome [2] | Potency [6] | Potency [8] | Potency [4]

CCCN(CCC)C(=O)Cc1c(-c2ccc(Cl)cc2)nc2ccc(Cl)cn12
inactive: Potency [1] | outcome [2] | Potency [6] | outcome [9] | Potency [4]

C=CCc1ccccc1O
inactive: Potency [1] | Potency [3] | Potency [6] | Potency [7] | outcome [9] | Potency [4] | outcome [5] | Potency [10]

CCCCCCCCCCCCN=C(N)N
inactive: activity change, negative = cytotoxicity [1] -26.8% [at 2.7 µM] | activation [2] 6.16% [at 2.7 µM] | activity change, negative = cytotoxicity [4] -27.4% [at 2.69 µM] | activity change, negative = inhibition [10] 3.88% [at 3.11 µM]

C[C@@H]1C[C@@H]([C@H](O)CC2CC(=O)NC(=O)C2)C(=O)[C@@H](C)C1
inactive: Potency [1] | Potency [3] | Potency [7] | Potency [8] | outcome [9] | Potency [4]
